Results from PubChem BioAssay.
“And” between values parts separate entries of the source, which are not always exact repeats. Identical values can stand only once. The source made the active and inactive calls.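 How the source made its calls: active means compounds whose cell count with miR-34 switched on is under 0.7 times the count with it off; inactive means the rest.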

assay: viability loss with induced miR-34 in A549 – imaging, A549 dox-inducible miR-34, nuclei and caspase counts, primary screen (AID 1347080); settings: A549 miR-34 inducible, Hoechst nuclei count, 48 h; active compounds read low; cell number ratio, induced over uninduced; further: test concentration not given here

SMILES	fold change
C[C@H]1COc2c(C3(N)CC3)c(F)cc3c(=O)c(C(=O)O)cn1c23	0.94 (inactive) and 0.878 (inactive)
CC(=O)Nc1ccc(CC(=O)O)cc1	0.951 (inactive)
O=C(O)CCC(=O)c1ccc(-c2ccccc2)cc1	0.889 (inactive) and 0.912 (inactive) and 0.859 (inactive)
CCN1CC(CCN2CCOCC2)C(c2ccccc2)(c2ccccc2)C1=O (configuration not stated)	0.947 (inactive) and 1 (inactive)
Cn1c(=O)c2c(ncn2CCO)n(C)c1=O	0.968 (inactive)
CN1CCCCC1CCN1c2ccccc2Sc2ccc(S(C)=O)cc21 (configuration not stated)	0.812 (inactive) and 0.898 (inactive) and 0.879 (inactive)
Nc1nc2c(ncn2CCC(CO)CO)c(=O)[nH]1	0.945 (inactive) and 0.956 (inactive) and 0.874 (inactive)
CC(C)(C(=O)c1cccnc1)c1cccnc1	0.962 (inactive) and 0.83 (inactive) and 0.921 (inactive)
CCN(CC)C(=O)N1CCN(C)CC1	0.919 (inactive) and 0.923 (inactive) and 0.836 (inactive)
NC(=NCCCCCCN=C(N)/N=C(\N)Nc1ccc(Cl)cc1)/N=C(\N)Nc1ccc(Cl)cc1	0.918 (inactive) and 0.785 (inactive)
COC(=O)CCc1ccc(OCC(O)CNC(C)C)cc1 (configuration not stated)	0.896 (inactive) and 0.841 (inactive) and 0.908 (inactive)
CN(C)/N=N/c1nc[nH]c1C(N)=O	0.938 (inactive) and 0.895 (inactive)
